# According to PubChem BioAssay AID904 (National Center for Advancing Translational Sciences (NCATS), 2007):
# Among all 55,000 compounds or so, about 530 (0.96%) were called active. Another 7% or so got no clear call; they are omitted. The sample as a whole holds a higher share of actives than the screen did. Unmarked numbers belong to inactive results. Calls follow the shape of the dose curve; as a rule, active = well fitted cell-killing curve with a large enough effect; inconclusive = small, poorly fitted or top-dose-only effect; inactive = no such curve, though single readings can be large or run the other way.
# Assay: qHTS Screen for Compounds that Selectively Target Cancer Cells with p53 Mutations: Cytotoxicity of p53 Null Cells at the Nonpermissive Temperature; also: nearly all actives have a fitted effect of over 50% in size;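 as to activity, negative = cell killing: 0% = DMSO only and -100% = full killing by 100 µM tamoxifen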
# Conditions: H1299 p53-null (neo) cells, 39C, ATPlite viability, 24 h; series mostly up to 46.1 µM; activity, negative = cell killing: at the top concentration
# Procedure, shortened: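 Following overnight plating at 37C (600 cells/well), H1299-neo or H1299-p53A138V cells are dosed up to 46 uM. Incubation lasts 24 hr at 39C before ATP detection.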
# Potency is read from the fitted curve at half-maximal effect.
Structure (SMILES),"activity, negative = cell killing",Potency
Cc1nn(-c2ccccc2)c(Cl)c1/C=C/C(=O)c1ccc(O)cc1,23.1%,
COc1cc(Cl)c(C)cc1NC(=O)CCc1nc2cccnc2n1Cc1cccs1,22.6%,
CCCC(=O)Nc1cc(C(=O)NCc2ccc(OC)cc2)ccc1S(=O)(=O)c1ccc(Cl)cc1,0.688%,
Cc1ccccc1-c1nc2scc(CCNC(=O)C(=O)Nc3ccc(F)cc3F)n2n1,-1.2%,
CCOC(=O)c1ccc(NC(=O)Cn2c(=O)cc(C)c3c(C)nn(-c4cccc(F)c4)c32)cc1,-0.639%,
COc1ccc(OCCCn2c(C3CC(=O)N(c4ccc(F)cc4)C3)nc3ccccc32)cc1 (stereo not drawn),-24.9%,
Cn1c(=O)c(=O)n(C)c2cc(NC(=O)c3ccccc3Br)ccc21,-25.1%,
Cc1ccc(NC(=O)C(=O)NCc2ccc(/C=N/NC(=O)c3c(C)nc4cc(C)ccn34)o2)cc1,8.36%,
CC(=O)Nc1ccc(S(=O)(=O)N2CCN(c3ccc([N+](=O)[O-])c(NCCN4CCOCC4)c3)CC2)cc1,12.1%,
COc1ccc(C(=O)Nc2onc3c2CCCC3)cc1,,7.94 µM (active)
Cc1ccc(CN(C(=O)COc2ccc(Cl)cc2C)C2CCS(=O)(=O)C2)o1 (stereo not drawn),1.18%,
Cc1cccc(-n2c(=O)c3c(c4cc(C)ccc4n3C)n(CC(=O)Nc3ccccc3Cl)c2=O)c1,-3.24%,
COc1ccc(OC)c(NC(=O)CSC2=Nc3ccccc3C3=NC(CC(=O)NCCc4ccccc4)C(=O)N23)c1 (stereo not drawn),11.4%,
Cc1cc(C)c(NC(=O)c2oc3ccccc3c2COc2ccccc2)c(C)c1,16.4%,
Cc1ccc(Nc2c(-c3ccc(C)cc3)nc3cnccn23)cc1,44.7%,
O=C(/C=C/c1cn(CC(O)CN2CCc3ccccc32)c2ccccc12)c1ccc(Br)cc1 (stereo not drawn),-12.6%,
Cc1nc2sc(C)c(C)n2c(=O)c1S(=O)(=O)NCCc1ccc(Cl)cc1,-2.74%,
Cc1ccc(-c2cc(N)on2)cc1,9.86% [at 1.84 µM],
COc1cccc(Nc2nc3ccccc3c3nncn23)c1,-29.5%,
CCOC(=O)CSC1=Nc2ccccc2C2=NC(CCC(=O)NCc3ccc(F)cc3)C(=O)N12 (stereo not drawn),-3.67%,
Cc1ccn2c(Nc3ccc4c(c3)OCCO4)c(-c3ccc(C)s3)nc2c1,,10 µM (active)
Cc1ccc(-c2nnc(Nc3cccc(Br)c3)c3ccccc23)cc1S(=O)(=O)NCC1CCCO1 (stereo not drawn),13.7%,
COc1ccccc1Nc1c2c(nc3ccc(NC(=O)/C=C/c4cc(OC)c(OC)c(OC)c4)cc13)CCCC2,,10 µM (active)
COc1cccc2c1cc1c(=O)n(CC(=O)N3CCN(c4cccc(Cl)c4)CC3)nc(C)n12,-8.53%,

Structure (SMILES),"activity, negative = cell killing",Potency
CCc1ccc(C2CC(=O)c3c([nH]c(C(=O)OCc4ccc(C)cc4)c3C)C2)cc1 (stereo not drawn),15.3%,
Cc1ccc(CSc2nc3cccnc3n2Cc2ccc(C(=O)NC3CC3)cc2)cc1,,3.16 µM (active)
CC1=CC(=C(C#N)c2nc3ccccc3s2)C=C(C)N1c1ccc(F)cc1F,34.3%,
O=C(ON=C1CCN(S(=O)(=O)c2ccccc2)CC1)c1ccc(Cl)cc1,19.7%,
O=C1N(c2ccc(Cl)cc2)C(c2ccc(Cl)cc2)N2CCCN12 (stereo not drawn),-0.885% [at 1.84 µM],
C=CCn1c(SCC(N)=O)nnc1-c1cc2c(s1)CCC(CC)C2 (stereo not drawn),-6.46%,
Cc1ccc(C(=O)Nc2ccc3[nH]c(=O)c(=O)[nH]c3c2)cc1,16.2%,
CCCCOC(=O)/C(C#N)=C/c1ccc(-c2cccc(C(F)(F)F)c2)o1,20.7%,
CCc1nn(CCCC(=O)NCc2ccc(C)cc2)c(=O)c2cc3occc3n12,-21.6%,
CC(C)(C)c1ccc(C(=O)NCc2nnc(SCC(=O)N3CCCc4ccccc43)n2-c2ccccc2)cc1,-3.75%,
O=C(CNS(=O)(=O)c1cccs1)N1CCN(c2ccccc2Cl)CC1,-5.35%,
COc1ccc(OCCn2cc(C(=O)C3CCCCC3)c3ccccc32)cc1,-24.1%,
Cc1c(C(=O)NCCCc2ccccc2)cccc1[N+](=O)[O-],-7.93% [at 1.84 µM],
Cc1nn(Cc2ccc(F)cc2)c(C)c1NC(=O)c1cc(CC(C)C)on1,2.53%,
CCc1ccccc1N1CC(c2nc3ccccc3n2CCCCOc2ccccc2)CC1=O (stereo not drawn),,20 µM (active)
Cc1cccc(NC(=O)CSc2ncc(-c3ccccc3)[nH]2)c1C,0.286%,
CCc1nnc(SCC(=O)Nc2cc(OC)ccc2OC)nc1CC,-14.4%,
O=C(COC(=O)c1cc2c(s1)CCCC2)NCc1ccccc1Cl,-13.8%,
COc1ccc(OC)c(-c2nc(C(N)=O)c3c(n2)n(-c2ccc4c(c2)OCO4)c(=O)n3C)c1,-6.52%,
Fc1ccc(Nc2nc(SCc3ccccc3Cl)nc3ccccc23)cc1,-16.2%,
Cc1cc(C)cc(OC(C)C(=O)Nc2nc3c(s2)CCCC3)c1 (stereo not drawn),7.6%,
COc1cc(C(=O)N2CCN(c3ccc(Nc4ccc(C)cc4)nn3)CC2)cc(OC)c1OC,21.3%,
COc1ccc(CNC(=O)c2ccc3c(O)c(S(=O)(=O)c4ccccc4)c(=O)[nH]c3c2)cc1,-10.1%,
CCOc1ccc(-c2nonc2NC(=O)c2oc3ccc(CC)cc3c2C)cc1,-18.4%,

Structure (SMILES),"activity, negative = cell killing",Potency
O=S(=O)(NN=C1CCCCCCC1)c1ccc(Br)cc1,-8.87%,
CC(C)(C)NC(=O)CSc1nc(-c2ccc(F)cc2)cc(C(F)(F)F)n1,20.5%,
CCc1ccccc1N(C)C(=O)C1CCCN(c2ncnc3onc(-c4ccc(F)cc4)c23)C1 (stereo not drawn),-13.8%,
Cc1ccc(S(=O)(=O)c2cn(Cc3ccccc3)c3cc(N4CCCC4)c(F)cc3c2=O)c(C)c1,-14.3%,
CN(C(=O)c1c(Cl)cnn1C)C12CC3CC(CC(C3)C1)C2,17.1% [at 1.84 µM],
COc1ccc(Cl)cc1NC(=O)CNc1ccccc1F,28.8% [at 1.84 µM],
CCOC(=O)c1nc(Nc2ccc(C(=O)OC)cc2)c2ccccc2n1,2.12%,
CCN1CCN(C(=O)C2(NC(=O)Nc3cccc(F)c3)CCCCC2)CC1,-11.5%,
Cc1ccc(S(=O)(=O)N2CCN(CC(=O)N/N=C/c3cc([N+](=O)[O-])ccc3Cl)CC2)cc1,17.1%,
COc1ccccc1-c1cc(C(F)(F)F)nc(S(=O)(=O)CCCC(=O)Nc2cc(C)ccc2O)n1,,22.4 µM (active)
CCC(CC)C(=O)N1CCc2cc(OC)c(OC)cc2C1COc1ccc(F)cc1 (stereo not drawn),35.1%,
CCc1ccccc1NC(=O)Cn1c(=O)n(-c2cccc(C)c2)c(=O)c2c1c1cc(OC)ccc1n2C,17.9%,
Cc1ccc(CNC(=O)CCc2c(C)nc3c(c(C)nn3-c3ccccc3)c2C)cc1,-14.7%,
O=C(Nc1cc(C(F)(F)F)ccc1Cl)C(=O)N1CCCCC1,-3.07% [at 1.84 µM],
COCCN(Cc1ccco1)C(=O)Cn1ncc2c([nH]c3ccccc32)c1=O,-13.3%,
Cc1c(NC(=O)Cc2ccccc2)cccc1-c1nc2cccnc2s1,3.6%,
CCOC(=O)/C(C#N)=C/c1ccc(N2CCN(Cc3ccccc3)CC2)cc1,2.74% [at 1.84 µM],
Cc1cc(C)cc(C(=O)N2CCN=C2SCc2ccc([N+](=O)[O-])cc2)c1,-7.93%,
Cc1ccccc1NC(=O)c1c(NC(=O)c2ccccc2F)sc2c1CCC(C)C2 (stereo not drawn),3.45%,
CC(C)NC(=S)N1CCN(C(c2ccccc2)c2ccccc2)CC1,2.42% [at 1.84 µM],
CNc1ccc(NC(C)=O)cc1[N+](=O)[O-],-11.3% [at 1.84 µM],
COc1ccc(C2(CNC(=O)C(c3ccccc3)c3ccccc3)CCOCC2)cc1OC,-10.5%,
CCN(C(=O)Cn1c(=O)nc(-c2ccccc2)c2cc(Cl)ccc21)c1cccc(C)c1,,12.6 µM (active)
Oc1c(C(c2ccc(F)cc2)N2CCN(Cc3ccccc3)CC2)sc2nc(-c3ccco3)nn12 (stereo not drawn),8.44%,

Structure (SMILES),"activity, negative = cell killing",Potency
COc1cccc(N2CCN(S(=O)(=O)c3cc(Br)cc4c3N(C(=O)C3CC3)CC4)CC2)c1,-22.6%,
CC(C)S(=O)(=O)c1oc(-c2ccc(F)cc2)nc1S(=O)(=O)c1ccc(F)cc1,,12.6 µM (active)
Cc1ccc(-c2nn3c(=O)cc(CN4CCN(S(=O)(=O)c5ccc(Cl)cc5)CC4)nc3s2)cc1,-26.2%,
O=C(Cc1cccs1)Nc1nnc(SCc2ccc(F)cc2)s1,5.89%,
Cc1cccc(NC(=S)Nc2ccc3cn[nH]c3c2)c1,13%,
Cc1cc(C)c(/C=C/c2onc(C)c2S(=O)(=O)N2CCC(C(=O)Nc3ccc(Cl)cc3C)CC2)c(C)c1,-11.9%,
CCC1CCCCN1C(=S)Nc1ccc(SC(F)F)cc1 (stereo not drawn),-0.151%,
Cc1c(NC(=O)c2cc(-c3ccc(Br)cc3)on2)c(=O)n(-c2ccccc2)n1C,16.8%,
CCOc1ccc(N(Cc2ccccc2)C(=O)c2nc(SCC)ncc2Cl)cc1,35.2%,
O=C(O)c1ccc(CSc2nc3cccnc3n2Cc2cccc(F)c2)cc1,-10.2%,
O=C(Nc1ccc2c(c1)OCO2)c1cc(-c2cccc(Cl)c2)on1,-4.53%,
CCOc1ccc(CNC(=O)C2CCN(c3nnc(-n4cccc4CNc4ccc(C)cc4)s3)CC2)cc1OC,-31.7%,
Cc1ccc(Nc2nnc(-c3ccc(C)c(S(=O)(=O)N4CCCCC4)c3)c3ccccc23)cc1,4.35%,
Cc1c(NC(=O)C(C)(C)C)cccc1-c1nc2ccccc2s1,,15.8 µM (active)
CCOc1ccc(NC(=O)CN(Cc2ccccc2)S(=O)(=O)c2ccc(Cl)cc2)cc1,-6.25%,
CCCCOc1ccc(CN2C(=O)C(=O)c3cc(Br)cc(C)c32)cc1OC,,11.2 µM (active)
CCCCN1CC(c2nc3ccccc3n2CCCCOc2ccc(C)cc2C)CC1=O (stereo not drawn),15.7%,
CC(NC(=S)Nc1ccccc1)C1COc2ccccc2O1 (stereo not drawn),-2.56%,
O=C(NC1CCCCC1)c1ccc(Cn2c(SCc3ccccc3)nc3cccnc32)cc1,-16.3%,
CCC(C(=O)Nc1cccc(-c2nc3cccnc3s2)c1C)c1ccccc1 (stereo not drawn),6.12%,
O=c1n(Cc2cccc(C(F)(F)F)c2)c2ccccc2c2nc(-c3ccccc3)nn12,2.19%,
